Experimental data as given in the GenesisPotency data set.
The whole screen tested about 110 compounds, of which fewer than 10 were called active.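 Rule for the calls: active = EC50 at or below 33 microM; inactive = the rest.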 Only a sample is shown. Measured potencies and affinities stand elsewhere.

biological target: Ammonium transporter MEP2, Saccharomyces cerevisiae (strain ATCC 204508 / S288c) (UniProt P41948); test: MEP2-GFP expression modulation in yeast, dose response, flow cytometry, KU SAR set, S. cerevisiae (AID 488801)
Sequence (P41948 whole entry): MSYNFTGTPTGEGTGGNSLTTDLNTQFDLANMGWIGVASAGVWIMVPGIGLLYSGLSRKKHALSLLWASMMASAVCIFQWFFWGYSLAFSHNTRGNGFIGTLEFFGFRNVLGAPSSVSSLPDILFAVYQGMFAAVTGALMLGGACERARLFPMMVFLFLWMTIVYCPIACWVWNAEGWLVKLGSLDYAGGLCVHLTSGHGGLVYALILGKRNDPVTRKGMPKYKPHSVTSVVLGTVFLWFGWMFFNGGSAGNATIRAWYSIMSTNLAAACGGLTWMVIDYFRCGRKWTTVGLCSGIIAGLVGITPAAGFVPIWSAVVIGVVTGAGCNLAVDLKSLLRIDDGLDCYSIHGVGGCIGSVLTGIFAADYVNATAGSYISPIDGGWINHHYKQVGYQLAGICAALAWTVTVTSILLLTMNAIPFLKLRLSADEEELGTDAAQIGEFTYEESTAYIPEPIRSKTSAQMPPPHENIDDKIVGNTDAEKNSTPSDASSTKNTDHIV

outcome, inactive:
O=[N+]([O-])c1ccc(O)c2ncccc12
CC(C)(C)c1ccc(NC(=O)COC(=O)c2ccc([N+](=O)[O-])s2)cc1
Nc1nc(NCc2ccco2)nc(Nc2cccc(F)c2)c1[N+](=O)[O-]
CC(C)(C)C(=O)NC(=S)NNC(=O)c1ccc(-c2ccccc2)cc1
CCC(C)Nc1nc(N)c([N+](=O)[O-])c(Nc2cccc(F)c2)n1 (stereo not drawn)
CNc1nc(N)c([N+](=O)[O-])c(Nc2cc(OC)ccc2OC)n1
CNc1nc(N)c([N+](=O)[O-])c(NCc2ccccc2)n1
Nc1nc(Nc2ccccc2F)nc(Nc2cccc(F)c2)c1[N+](=O)[O-]
O=C(CCc1ccccc1)NNC(=S)NC(=O)c1ccccc1
CC(Oc1ccc(Cl)cc1)C(=O)NNC(=S)NC(=O)c1ccco1 (stereo not drawn)
O=[N+]([O-])c1cc(O)c2ncccc2c1
Cc1ccc2nc(Cl)c3nnnn3c2c1
Cc1nn2c(-c3ccncc3)nnc2c2ccccc12
